# Measured values: PMC7862700, “An all-to-all approach to the identification of sequence-specific readers for epigenetic DNA modifications on cytosine”
# Experiments:
# Assay in all cases: DAPPL (digital affinity profiling via proximity ligation, sequencing); 10 mM Tris-HCl pH 7.5, 50 mM NaCl, 1 mM DTT, 4% glycerol, room temperature, 30 min; GST-TFs on glutathione beads, 16-mer random dsDNA library, 0.1% formaldehyde crosslink after washing; high values mean tight binding
# FEV = molecular target: T1, FEV (Homo sapiens, UniProt Q99581 1-238); details: protein: recombinant; tags: N-terminal GST; dsDNA, one strand shown
# T1 sequence: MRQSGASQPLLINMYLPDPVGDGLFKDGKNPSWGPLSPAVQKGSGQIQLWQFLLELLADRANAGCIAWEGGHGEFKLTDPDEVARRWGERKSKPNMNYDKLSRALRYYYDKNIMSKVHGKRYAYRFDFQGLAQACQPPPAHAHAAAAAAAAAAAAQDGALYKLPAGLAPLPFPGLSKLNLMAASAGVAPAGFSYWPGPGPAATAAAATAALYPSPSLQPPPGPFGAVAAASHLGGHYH
# Procedure, shortened: (§1)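 In yeast, human transcription factors were expressed with a GST fusion, then pulled down on glutathione beads and given DNA barcodes. Pooled with a tag-only sample, they were exposed to 200 nmole of a 16-mer random double-stranded DNA library (Tris/NaCl/DTT/glycerol buffer, room temperature, 30 min), washed, crosslinked with 0.1% formaldehyde, proximity-ligated using BsaI/T4 ligase for 1 h at 37 °C, PCR-amplified and read on an Illumina NextSeq500. Each hexamer's frequency of reads for a factor, divided by the matching frequency for the tag-only sample, gives the binding signal.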
# ETV5 = ETV5 (Homo sapiens, UniProt P41161 1-510); details: protein: recombinant; tags: N-terminal GST; dsDNA, one strand shown
# Procedure, shortened: as §1
# HSF1 = HSF1 (Homo sapiens, UniProt Q00613 1-529); details: protein: recombinant; tags: N-terminal GST; chain copies: 3; dsDNA, one strand shown
# Procedure, shortened: as §1
# SPIC = molecular target: T2, SPIC (Homo sapiens, UniProt Q8N5J4 1-248); details: protein: recombinant; tags: N-terminal GST; dsDNA, one strand shown
# T2 sequence: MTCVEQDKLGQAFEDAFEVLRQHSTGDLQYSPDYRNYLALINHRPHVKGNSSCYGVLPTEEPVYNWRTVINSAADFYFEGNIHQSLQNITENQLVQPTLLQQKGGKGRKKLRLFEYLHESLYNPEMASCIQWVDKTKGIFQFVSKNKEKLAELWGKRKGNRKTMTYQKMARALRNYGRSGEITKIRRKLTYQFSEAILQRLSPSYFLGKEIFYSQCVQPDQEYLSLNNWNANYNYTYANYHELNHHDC
# Procedure, shortened: as §1
# ELF4 = ELF4 (Homo sapiens, UniProt Q99607 1-663); details: protein: recombinant; tags: N-terminal GST; dsDNA, one strand shown
# Procedure, shortened: as §1
# ELK4 = molecular target: T3, ELK4 (Homo sapiens, UniProt P28324-2 1-405); details: protein: recombinant; tags: N-terminal GST; dsDNA, one strand shown
# T3 sequence: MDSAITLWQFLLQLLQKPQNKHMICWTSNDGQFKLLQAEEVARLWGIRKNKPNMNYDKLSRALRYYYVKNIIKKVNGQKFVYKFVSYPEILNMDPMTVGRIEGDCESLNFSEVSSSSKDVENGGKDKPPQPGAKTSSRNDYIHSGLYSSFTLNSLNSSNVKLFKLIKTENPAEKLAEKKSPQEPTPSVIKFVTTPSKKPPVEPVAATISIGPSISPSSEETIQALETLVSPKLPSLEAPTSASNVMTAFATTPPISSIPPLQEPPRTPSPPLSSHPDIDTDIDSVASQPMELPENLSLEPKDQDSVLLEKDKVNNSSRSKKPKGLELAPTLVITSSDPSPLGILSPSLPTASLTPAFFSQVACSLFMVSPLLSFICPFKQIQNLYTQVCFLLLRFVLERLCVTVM
# Procedure, shortened: as §1
# ETV2 = molecular target: T4, ETV2 (Homo sapiens, UniProt O00321 1-342); details: protein: recombinant; tags: N-terminal GST; dsDNA, one strand shown
# T4 sequence: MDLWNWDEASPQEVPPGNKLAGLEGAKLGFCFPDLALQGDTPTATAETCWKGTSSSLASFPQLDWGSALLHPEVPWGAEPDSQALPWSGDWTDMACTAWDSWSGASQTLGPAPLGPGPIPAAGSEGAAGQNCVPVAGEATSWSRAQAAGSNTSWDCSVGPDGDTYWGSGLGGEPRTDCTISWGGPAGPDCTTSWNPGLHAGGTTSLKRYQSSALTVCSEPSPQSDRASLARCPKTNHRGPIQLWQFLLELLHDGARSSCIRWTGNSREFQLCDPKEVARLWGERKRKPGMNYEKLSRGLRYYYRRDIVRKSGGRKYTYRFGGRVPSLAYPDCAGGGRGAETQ
# Procedure, shortened: as §1
# ELF3 = molecular target: T5, ELF3 (Homo sapiens, UniProt P78545 1-371); details: protein: recombinant; tags: N-terminal GST; dsDNA, one strand shown
# T5 sequence: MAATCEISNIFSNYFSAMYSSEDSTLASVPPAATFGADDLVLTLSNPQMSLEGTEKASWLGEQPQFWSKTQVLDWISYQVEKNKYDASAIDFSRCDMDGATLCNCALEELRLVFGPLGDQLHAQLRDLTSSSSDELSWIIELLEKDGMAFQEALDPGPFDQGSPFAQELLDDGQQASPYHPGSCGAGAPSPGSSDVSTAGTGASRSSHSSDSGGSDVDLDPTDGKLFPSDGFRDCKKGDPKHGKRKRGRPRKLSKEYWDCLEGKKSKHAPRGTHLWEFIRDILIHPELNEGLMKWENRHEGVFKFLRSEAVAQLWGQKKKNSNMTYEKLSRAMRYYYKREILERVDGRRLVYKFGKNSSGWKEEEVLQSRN
# Procedure, shortened: as §1
# CRX = CRX (Homo sapiens, UniProt O43186 1-299); details: protein: recombinant; tags: N-terminal GST; dsDNA, one strand shown
# Procedure, shortened: as §1
# ETV1 = ETV1 (Homo sapiens, UniProt P50549 1-477); details: protein: recombinant; tags: N-terminal GST; dsDNA, one strand shown
# Procedure, shortened: as §1
# ERF = molecular target: T6, ERF (Homo sapiens, UniProt P50548 1-548); details: protein: recombinant; tags: N-terminal GST; dsDNA, one strand shown
# T6 sequence: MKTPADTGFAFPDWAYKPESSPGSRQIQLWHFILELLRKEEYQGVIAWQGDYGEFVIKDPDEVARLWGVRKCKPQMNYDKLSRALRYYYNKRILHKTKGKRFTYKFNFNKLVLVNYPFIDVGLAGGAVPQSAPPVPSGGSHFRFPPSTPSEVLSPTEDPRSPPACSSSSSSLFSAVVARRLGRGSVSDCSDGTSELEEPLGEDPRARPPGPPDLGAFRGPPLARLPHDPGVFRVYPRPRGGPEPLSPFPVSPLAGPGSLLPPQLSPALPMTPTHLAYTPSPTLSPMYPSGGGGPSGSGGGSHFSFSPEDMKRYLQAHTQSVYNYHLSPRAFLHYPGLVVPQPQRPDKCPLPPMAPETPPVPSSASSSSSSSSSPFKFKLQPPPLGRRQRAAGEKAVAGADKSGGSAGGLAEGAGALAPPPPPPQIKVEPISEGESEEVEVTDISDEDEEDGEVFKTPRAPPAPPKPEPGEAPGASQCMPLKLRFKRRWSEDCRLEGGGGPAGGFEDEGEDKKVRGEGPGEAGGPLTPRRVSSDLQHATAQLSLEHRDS
# Procedure, shortened: as §1
# ETV3L = molecular target: T7, ETV3L (Homo sapiens, UniProt Q6ZN32 1-361); details: protein: recombinant; tags: N-terminal GST; dsDNA, one strand shown
# T7 sequence: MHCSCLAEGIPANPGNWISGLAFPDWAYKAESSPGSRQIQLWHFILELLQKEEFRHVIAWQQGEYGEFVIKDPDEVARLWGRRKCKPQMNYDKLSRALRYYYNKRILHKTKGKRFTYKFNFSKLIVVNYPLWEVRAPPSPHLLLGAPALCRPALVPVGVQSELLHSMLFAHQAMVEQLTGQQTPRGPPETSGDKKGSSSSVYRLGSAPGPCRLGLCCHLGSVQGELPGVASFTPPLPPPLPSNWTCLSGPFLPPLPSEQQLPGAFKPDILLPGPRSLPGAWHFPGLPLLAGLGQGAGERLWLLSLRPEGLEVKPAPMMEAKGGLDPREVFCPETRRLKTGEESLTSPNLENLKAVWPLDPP
# Procedure, shortened: as §1
# ETS2 = molecular target: T8, ETS2 (Homo sapiens, UniProt P15036 1-469); details: protein: recombinant; tags: N-terminal GST; dsDNA, one strand shown
# T8 sequence: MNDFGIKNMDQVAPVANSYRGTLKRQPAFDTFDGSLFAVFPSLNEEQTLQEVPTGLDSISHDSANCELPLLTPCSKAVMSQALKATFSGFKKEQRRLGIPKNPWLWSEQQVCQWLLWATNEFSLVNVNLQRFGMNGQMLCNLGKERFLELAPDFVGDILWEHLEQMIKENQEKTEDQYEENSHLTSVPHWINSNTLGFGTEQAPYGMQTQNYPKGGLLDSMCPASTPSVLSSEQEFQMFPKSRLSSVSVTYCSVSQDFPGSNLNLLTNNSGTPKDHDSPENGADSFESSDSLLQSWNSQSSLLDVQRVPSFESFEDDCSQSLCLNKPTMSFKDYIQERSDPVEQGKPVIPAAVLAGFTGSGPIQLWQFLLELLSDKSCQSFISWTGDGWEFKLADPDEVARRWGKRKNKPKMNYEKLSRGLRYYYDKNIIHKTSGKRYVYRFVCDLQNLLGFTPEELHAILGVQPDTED
# Procedure, shortened: as §1
# SPDEF = molecular target: T9, SPDEF (Homo sapiens, UniProt O95238 1-335); details: protein: recombinant; tags: N-terminal GST; dsDNA, one strand shown
# T9 sequence: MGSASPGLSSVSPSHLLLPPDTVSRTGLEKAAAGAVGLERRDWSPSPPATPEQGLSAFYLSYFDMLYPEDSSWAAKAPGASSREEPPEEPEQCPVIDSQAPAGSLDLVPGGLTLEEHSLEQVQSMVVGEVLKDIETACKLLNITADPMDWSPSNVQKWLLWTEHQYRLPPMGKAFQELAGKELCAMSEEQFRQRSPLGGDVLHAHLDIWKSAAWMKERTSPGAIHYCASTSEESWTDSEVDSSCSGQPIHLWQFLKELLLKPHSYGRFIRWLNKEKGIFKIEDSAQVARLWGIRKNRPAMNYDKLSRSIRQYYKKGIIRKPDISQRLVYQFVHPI
# Procedure, shortened: as §1
# ETV7 = molecular target: T10, ETV7 (Homo sapiens, UniProt Q9Y603 1-341); details: protein: recombinant; tags: N-terminal GST; dsDNA, one strand shown
# T10 sequence: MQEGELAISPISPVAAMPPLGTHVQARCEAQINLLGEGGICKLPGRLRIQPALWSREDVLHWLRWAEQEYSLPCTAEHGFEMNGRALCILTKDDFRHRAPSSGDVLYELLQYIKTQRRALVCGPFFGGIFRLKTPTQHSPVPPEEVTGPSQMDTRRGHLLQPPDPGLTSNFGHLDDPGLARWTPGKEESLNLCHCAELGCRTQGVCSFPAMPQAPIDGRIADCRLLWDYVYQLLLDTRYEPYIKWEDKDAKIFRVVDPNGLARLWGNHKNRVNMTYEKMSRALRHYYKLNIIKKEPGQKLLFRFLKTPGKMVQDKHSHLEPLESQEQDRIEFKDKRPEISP
# Procedure, shortened: as §1
# ELF5 = molecular target: T11, ELF5 (Homo sapiens, UniProt Q9UKW6-2 1-255); details: protein: recombinant; tags: N-terminal GST; dsDNA, one strand shown
# T11 sequence: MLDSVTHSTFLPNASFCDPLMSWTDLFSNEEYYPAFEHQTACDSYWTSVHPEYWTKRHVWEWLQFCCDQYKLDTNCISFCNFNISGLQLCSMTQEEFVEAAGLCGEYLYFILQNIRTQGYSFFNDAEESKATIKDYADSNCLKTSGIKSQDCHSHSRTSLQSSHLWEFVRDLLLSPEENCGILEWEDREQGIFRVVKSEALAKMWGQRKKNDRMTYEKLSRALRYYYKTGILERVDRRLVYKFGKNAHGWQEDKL
# Procedure, shortened: as §1
# ETV3 = molecular target: T12, ETV3 (Homo sapiens, UniProt P41162-2 1-143); details: protein: recombinant; tags: N-terminal GST; dsDNA, one strand shown
# T12 sequence: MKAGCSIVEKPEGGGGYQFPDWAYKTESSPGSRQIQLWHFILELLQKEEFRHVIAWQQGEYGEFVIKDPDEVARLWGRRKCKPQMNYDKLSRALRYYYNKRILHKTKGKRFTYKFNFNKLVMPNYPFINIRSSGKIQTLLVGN
# Procedure, shortened: as §1
# ETV6 = ETV6 (Homo sapiens, UniProt P41212 1-452); details: protein: recombinant; tags: N-terminal GST; dsDNA, one strand shown
# Procedure, shortened: as §1
# Chain of ETV6 (P41212 whole entry): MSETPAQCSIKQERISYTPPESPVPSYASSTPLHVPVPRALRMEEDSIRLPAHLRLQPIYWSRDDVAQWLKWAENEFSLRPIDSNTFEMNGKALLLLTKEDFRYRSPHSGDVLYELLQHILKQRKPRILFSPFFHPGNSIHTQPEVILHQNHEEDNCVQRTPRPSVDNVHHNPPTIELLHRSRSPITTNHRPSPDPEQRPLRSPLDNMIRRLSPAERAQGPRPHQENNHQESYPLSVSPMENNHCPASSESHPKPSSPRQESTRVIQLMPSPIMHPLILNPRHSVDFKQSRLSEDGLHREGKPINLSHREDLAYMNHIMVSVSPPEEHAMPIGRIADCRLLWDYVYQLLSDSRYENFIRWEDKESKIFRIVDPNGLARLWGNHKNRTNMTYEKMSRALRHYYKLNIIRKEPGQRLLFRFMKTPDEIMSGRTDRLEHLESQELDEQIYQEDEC
# Chain of HSF1 (Q00613 whole entry): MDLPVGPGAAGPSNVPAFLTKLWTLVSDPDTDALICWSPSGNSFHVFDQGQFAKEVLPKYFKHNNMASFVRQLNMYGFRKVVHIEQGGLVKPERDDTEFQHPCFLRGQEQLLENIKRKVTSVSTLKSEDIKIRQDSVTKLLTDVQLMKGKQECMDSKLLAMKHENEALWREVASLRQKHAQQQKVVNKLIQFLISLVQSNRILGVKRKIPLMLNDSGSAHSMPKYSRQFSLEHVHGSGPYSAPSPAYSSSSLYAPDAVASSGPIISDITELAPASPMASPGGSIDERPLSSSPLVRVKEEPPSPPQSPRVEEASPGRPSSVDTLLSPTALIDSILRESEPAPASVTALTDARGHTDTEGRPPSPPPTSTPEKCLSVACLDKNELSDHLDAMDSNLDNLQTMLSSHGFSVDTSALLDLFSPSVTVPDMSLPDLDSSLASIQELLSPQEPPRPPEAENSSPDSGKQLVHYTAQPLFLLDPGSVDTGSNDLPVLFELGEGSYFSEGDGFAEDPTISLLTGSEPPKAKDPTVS
# Chain of ETV5 (P41161 whole entry): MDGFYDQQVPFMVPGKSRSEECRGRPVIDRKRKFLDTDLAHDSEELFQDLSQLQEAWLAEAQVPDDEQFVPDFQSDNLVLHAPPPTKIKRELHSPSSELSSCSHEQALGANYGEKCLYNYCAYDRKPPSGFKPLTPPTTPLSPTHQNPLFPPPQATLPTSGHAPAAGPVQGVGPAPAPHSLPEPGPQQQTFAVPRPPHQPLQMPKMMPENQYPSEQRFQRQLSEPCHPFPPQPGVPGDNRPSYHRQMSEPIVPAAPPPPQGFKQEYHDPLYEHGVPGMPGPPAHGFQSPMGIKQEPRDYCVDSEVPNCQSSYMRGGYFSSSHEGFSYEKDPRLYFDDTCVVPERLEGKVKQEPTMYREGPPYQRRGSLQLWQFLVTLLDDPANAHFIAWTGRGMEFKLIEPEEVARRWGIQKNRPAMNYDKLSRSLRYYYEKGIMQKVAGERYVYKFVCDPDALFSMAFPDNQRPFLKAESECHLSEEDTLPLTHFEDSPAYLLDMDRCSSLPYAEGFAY
# Chain of ETV1 (P50549 whole entry): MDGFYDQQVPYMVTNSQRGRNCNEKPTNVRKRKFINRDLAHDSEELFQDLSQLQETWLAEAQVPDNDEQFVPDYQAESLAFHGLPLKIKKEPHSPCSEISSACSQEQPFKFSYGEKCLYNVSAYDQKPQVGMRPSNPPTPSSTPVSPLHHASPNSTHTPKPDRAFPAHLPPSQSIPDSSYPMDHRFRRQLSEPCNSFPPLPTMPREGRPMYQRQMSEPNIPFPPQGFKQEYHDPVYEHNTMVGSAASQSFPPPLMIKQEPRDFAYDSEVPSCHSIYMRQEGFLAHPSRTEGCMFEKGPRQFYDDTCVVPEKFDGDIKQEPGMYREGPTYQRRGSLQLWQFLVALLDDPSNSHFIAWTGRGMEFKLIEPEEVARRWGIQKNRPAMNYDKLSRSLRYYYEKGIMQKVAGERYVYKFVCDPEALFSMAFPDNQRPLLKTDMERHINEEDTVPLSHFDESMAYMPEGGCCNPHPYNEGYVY
# Chain of ELF4 (Q99607 whole entry): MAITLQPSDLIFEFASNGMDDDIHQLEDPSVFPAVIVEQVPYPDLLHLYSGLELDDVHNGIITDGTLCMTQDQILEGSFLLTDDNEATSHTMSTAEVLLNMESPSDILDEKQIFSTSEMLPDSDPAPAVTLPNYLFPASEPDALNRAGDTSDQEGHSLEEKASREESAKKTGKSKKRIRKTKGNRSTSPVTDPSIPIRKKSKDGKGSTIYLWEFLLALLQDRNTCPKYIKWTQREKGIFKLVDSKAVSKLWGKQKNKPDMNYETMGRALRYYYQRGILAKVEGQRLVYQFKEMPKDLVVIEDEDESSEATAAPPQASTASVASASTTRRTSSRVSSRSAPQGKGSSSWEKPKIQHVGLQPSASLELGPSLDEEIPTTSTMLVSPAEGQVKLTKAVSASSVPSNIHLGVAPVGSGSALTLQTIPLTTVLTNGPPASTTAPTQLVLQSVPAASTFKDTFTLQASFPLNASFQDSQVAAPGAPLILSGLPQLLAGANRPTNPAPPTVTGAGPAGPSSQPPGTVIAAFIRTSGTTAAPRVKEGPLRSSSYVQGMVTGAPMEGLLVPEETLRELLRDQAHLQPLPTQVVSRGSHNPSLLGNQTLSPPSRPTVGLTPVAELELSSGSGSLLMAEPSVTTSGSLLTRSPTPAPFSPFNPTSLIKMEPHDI
# Chain of CRX (O43186 whole entry): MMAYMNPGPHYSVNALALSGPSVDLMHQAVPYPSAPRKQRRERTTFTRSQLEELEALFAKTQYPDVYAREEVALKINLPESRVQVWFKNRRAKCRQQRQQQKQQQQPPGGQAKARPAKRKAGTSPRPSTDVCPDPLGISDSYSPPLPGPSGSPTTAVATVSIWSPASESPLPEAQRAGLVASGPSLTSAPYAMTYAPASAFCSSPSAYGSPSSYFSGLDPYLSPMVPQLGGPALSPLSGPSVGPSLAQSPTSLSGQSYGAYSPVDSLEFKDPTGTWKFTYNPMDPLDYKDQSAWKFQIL
sequence,measurement,setting,value
TTGATT,binding signal,FEV,"1.18 fold enrichment (6-mer frequency, TF over GST control)"
same,binding signal,ETV5,"1.14 fold enrichment (6-mer frequency, TF over GST control)"
same,binding signal,HSF1,"1.32 fold enrichment (6-mer frequency, TF over GST control)"
same,binding signal,SPIC,"1.35 fold enrichment (6-mer frequency, TF over GST control)"
same,binding signal,ELF4,"1.25 fold enrichment (6-mer frequency, TF over GST control)"
same,binding signal,ELK4,"1.29 fold enrichment (6-mer frequency, TF over GST control)"
same,binding signal,ETV2,"1.32 fold enrichment (6-mer frequency, TF over GST control)"
same,binding signal,ELF3,"1.25 fold enrichment (6-mer frequency, TF over GST control)"
same,binding signal,CRX,"1.48 fold enrichment (6-mer frequency, TF over GST control)"
same,binding signal,ETV1,"1.27 fold enrichment (6-mer frequency, TF over GST control)"
same,binding signal,ERF,"1.31 fold enrichment (6-mer frequency, TF over GST control)"
same,binding signal,ETV3L,"1.25 fold enrichment (6-mer frequency, TF over GST control)"
same,binding signal,ETS2,"1.22 fold enrichment (6-mer frequency, TF over GST control)"
same,binding signal,SPDEF,"1.15 fold enrichment (6-mer frequency, TF over GST control)"
same,binding signal,ETV7,"1.28 fold enrichment (6-mer frequency, TF over GST control)"
same,binding signal,ELF5,"1.16 fold enrichment (6-mer frequency, TF over GST control)"
same,binding signal,ETV3,"1.3 fold enrichment (6-mer frequency, TF over GST control)"
same,binding signal,ETV6,"1.18 fold enrichment (6-mer frequency, TF over GST control)"
